Reference: ChEMBL document CHEMBL1961873, “Compounds: GSK PKIS; Assays: Nanosyn kinase panel” (2012)

Experiments:
[1] = target: T1, Inhibitor of nuclear factor kappa-B kinase subunit epsilon (Homo sapiens) (UniProt Q14164); details: at 1 µM;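 note: reported values are averaged percent inhibition figures against human IKKε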
T1 sequence (whole entry): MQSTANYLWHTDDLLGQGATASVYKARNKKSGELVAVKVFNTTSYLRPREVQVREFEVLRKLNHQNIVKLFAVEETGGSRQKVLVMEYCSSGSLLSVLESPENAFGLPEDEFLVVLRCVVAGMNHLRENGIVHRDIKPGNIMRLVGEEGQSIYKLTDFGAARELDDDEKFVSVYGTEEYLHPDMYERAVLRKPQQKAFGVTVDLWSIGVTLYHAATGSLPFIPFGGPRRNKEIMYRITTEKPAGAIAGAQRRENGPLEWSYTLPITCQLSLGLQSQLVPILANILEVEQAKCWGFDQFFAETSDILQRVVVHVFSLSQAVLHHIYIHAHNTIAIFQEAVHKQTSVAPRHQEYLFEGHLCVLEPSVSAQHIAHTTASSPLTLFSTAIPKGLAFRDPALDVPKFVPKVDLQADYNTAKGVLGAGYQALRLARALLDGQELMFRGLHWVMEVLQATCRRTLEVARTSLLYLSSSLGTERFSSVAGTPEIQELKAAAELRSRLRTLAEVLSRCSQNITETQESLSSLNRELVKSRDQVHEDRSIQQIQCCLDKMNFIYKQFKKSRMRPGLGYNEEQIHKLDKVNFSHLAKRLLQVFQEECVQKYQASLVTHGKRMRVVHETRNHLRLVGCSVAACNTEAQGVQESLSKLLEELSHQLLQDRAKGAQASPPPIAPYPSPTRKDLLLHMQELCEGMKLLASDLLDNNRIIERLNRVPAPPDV

[2] = target: T2, Serine/threonine-protein kinase Nek1 (Homo sapiens) (UniProt Q96PY6); details: at 0.1 µM
T2 sequence (whole entry): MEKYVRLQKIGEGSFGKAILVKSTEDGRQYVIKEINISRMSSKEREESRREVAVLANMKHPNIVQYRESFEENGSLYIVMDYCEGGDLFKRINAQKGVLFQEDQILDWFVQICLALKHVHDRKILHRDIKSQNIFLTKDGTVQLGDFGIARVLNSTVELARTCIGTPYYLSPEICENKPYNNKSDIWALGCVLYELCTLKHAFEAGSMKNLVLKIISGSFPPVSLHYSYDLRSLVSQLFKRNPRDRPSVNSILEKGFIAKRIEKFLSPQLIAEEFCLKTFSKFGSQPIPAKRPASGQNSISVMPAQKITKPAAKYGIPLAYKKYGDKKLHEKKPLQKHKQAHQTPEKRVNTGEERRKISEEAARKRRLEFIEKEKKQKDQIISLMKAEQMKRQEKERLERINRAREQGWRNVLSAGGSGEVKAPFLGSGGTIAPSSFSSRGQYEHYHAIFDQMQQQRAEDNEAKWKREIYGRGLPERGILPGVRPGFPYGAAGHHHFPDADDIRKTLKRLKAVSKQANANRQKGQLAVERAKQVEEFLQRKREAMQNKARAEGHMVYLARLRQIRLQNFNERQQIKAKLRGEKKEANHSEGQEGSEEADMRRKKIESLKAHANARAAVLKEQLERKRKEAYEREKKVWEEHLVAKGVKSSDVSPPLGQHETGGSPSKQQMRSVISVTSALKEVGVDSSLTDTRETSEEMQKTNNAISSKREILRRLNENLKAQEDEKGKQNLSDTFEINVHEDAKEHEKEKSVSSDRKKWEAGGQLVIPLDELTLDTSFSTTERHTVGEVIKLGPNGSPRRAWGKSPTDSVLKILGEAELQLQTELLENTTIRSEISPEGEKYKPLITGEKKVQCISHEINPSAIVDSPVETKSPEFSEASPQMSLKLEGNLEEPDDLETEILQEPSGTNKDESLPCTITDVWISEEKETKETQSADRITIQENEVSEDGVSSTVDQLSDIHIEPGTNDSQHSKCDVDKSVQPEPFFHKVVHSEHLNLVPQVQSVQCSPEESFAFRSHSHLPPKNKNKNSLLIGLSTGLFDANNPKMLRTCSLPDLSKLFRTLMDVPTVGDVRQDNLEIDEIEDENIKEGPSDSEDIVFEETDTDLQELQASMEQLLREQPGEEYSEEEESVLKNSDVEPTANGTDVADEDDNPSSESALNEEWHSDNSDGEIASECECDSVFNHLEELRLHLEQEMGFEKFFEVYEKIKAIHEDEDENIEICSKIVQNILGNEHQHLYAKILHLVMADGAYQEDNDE

[3] = target: T2, Serine/threonine-protein kinase Nek1 (Homo sapiens); details: at 1 µM
[4] = target: T3, Serine/threonine-protein kinase Nek2 (Homo sapiens) (UniProt P51955); details: at 0.1 µM
T3 sequence (whole entry): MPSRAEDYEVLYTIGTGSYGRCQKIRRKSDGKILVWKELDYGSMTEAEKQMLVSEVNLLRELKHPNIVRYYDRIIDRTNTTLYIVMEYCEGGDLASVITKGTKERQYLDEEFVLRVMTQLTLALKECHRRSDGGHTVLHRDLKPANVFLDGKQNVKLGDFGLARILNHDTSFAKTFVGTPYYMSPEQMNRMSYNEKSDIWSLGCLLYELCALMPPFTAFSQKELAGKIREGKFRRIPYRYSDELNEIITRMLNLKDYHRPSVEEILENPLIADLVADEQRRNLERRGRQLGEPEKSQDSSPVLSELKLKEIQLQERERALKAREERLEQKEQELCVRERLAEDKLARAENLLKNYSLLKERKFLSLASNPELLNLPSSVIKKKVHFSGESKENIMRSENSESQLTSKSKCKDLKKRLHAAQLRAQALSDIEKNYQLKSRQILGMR

[5] = target: T3, Serine/threonine-protein kinase Nek2 (Homo sapiens); details: at 1 µM
[6] = target: Serine/threonine-protein kinase Nek6 (Homo sapiens) (UniProt Q9HC98); details: at 0.1 µM
Serine/threonine-protein kinase Nek6 (Homo sapiens), sequence (Q9HC98 whole entry): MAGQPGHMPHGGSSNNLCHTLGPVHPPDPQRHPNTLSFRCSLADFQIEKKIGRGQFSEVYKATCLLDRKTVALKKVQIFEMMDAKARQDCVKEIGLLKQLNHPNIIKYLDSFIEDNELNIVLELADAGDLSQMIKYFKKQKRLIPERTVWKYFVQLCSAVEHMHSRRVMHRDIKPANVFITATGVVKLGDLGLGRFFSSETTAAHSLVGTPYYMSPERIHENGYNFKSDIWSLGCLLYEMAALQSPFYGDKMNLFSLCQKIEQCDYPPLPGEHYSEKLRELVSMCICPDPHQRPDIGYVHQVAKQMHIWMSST

[7] = target: Serine/threonine-protein kinase Nek6 (Homo sapiens) (UniProt Q9HC98); details: at 1 µM
[8] = target: Serine/threonine-protein kinase Nek7 (Homo sapiens) (UniProt Q8TDX7); details: at 0.1 µM
Serine/threonine-protein kinase Nek7 (Homo sapiens), sequence (Q8TDX7 whole entry, looked up): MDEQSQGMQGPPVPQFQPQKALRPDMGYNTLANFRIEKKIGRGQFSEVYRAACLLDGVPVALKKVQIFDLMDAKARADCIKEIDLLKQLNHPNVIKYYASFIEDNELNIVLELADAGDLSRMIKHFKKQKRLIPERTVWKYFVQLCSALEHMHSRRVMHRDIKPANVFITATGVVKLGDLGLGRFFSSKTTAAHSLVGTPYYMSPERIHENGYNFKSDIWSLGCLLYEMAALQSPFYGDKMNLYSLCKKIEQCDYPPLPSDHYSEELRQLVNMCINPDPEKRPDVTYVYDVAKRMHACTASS

[9] = target: Serine/threonine-protein kinase Nek7 (Homo sapiens) (UniProt Q8TDX7); details: at 1 µM
[10] = target: T4, Serine/threonine-protein kinase Nek9 (Homo sapiens) (UniProt Q8TD19); details: at 0.1 µM
T4 sequence (whole entry): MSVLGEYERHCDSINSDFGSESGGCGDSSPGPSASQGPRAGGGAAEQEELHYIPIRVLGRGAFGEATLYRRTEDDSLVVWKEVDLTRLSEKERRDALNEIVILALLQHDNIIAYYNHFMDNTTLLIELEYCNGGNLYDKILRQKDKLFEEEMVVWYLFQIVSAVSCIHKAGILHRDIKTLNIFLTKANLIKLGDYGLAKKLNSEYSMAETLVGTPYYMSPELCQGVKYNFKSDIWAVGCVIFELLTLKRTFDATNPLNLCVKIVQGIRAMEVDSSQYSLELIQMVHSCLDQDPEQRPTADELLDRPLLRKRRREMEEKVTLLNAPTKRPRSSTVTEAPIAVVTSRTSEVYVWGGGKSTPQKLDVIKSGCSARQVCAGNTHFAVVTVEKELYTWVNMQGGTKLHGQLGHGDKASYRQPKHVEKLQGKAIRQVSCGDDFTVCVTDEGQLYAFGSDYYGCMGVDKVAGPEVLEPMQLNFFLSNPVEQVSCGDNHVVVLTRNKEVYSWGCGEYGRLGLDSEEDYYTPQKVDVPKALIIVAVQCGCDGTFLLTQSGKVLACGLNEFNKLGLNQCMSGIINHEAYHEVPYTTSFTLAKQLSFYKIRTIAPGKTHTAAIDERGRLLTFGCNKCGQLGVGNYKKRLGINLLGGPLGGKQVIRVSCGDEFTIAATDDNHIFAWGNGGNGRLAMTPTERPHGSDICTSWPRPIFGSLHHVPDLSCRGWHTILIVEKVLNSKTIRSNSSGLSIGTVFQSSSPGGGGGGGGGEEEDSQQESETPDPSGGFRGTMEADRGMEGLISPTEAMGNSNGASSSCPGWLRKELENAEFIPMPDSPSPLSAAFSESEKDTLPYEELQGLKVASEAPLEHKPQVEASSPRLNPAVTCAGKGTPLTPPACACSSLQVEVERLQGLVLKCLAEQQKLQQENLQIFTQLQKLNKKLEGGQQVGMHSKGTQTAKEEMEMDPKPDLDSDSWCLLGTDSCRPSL

[11] = target: T4, Serine/threonine-protein kinase Nek9 (Homo sapiens); details: at 1 µM
[12] = target: Serine/threonine-protein kinase PLK1 (Homo sapiens) (UniProt P53350); details: at 0.1 µM
Serine/threonine-protein kinase PLK1 (Homo sapiens), sequence (P53350 whole entry): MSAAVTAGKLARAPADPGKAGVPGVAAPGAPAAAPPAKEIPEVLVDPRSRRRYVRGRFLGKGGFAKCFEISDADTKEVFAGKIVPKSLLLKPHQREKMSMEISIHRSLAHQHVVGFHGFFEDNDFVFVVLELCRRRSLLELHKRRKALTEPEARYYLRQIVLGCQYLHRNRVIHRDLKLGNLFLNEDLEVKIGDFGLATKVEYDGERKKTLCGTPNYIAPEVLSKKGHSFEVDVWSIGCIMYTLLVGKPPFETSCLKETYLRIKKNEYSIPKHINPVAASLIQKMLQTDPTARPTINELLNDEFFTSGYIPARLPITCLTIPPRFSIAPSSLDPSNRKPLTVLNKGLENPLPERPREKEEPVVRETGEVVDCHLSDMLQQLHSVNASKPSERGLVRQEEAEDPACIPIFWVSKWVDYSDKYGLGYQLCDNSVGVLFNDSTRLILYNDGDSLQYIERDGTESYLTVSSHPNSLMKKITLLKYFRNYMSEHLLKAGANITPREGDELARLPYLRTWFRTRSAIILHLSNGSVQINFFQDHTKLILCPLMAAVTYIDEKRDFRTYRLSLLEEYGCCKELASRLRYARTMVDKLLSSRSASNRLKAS

[13] = target: Serine/threonine-protein kinase PLK1 (Homo sapiens) (UniProt P53350); details: at 1 µM
[14] = target: T5, Dual specificity protein kinase TTK (Homo sapiens) (UniProt P33981); details: at 0.1 µM
T5 sequence (whole entry): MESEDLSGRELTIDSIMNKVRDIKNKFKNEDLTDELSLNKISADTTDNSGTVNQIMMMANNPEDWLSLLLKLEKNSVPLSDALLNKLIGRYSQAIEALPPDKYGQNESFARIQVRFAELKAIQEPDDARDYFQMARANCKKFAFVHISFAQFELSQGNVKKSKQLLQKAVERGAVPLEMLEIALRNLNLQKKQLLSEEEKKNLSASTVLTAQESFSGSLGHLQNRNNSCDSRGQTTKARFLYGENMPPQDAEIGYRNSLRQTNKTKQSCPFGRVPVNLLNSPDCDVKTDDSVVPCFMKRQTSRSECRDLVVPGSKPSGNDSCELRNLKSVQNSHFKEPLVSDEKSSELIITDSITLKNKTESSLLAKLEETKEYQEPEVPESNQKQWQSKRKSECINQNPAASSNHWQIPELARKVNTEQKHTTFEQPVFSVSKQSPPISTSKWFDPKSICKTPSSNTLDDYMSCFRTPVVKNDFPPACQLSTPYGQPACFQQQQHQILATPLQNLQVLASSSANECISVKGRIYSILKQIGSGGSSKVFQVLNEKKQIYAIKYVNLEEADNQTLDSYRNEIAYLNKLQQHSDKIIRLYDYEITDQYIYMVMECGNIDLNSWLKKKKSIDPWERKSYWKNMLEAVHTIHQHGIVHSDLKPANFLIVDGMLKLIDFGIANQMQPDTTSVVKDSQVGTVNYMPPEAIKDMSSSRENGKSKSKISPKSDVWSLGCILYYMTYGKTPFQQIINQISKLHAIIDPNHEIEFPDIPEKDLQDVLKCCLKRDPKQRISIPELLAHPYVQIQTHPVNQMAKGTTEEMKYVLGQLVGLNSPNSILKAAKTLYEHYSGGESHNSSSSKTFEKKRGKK

[15] = tested on: T6, Receptor-type tyrosine-protein kinase FLT3 (Homo sapiens), P36888 [D835Y]; details: at 1 µM
T6 sequence (whole entry): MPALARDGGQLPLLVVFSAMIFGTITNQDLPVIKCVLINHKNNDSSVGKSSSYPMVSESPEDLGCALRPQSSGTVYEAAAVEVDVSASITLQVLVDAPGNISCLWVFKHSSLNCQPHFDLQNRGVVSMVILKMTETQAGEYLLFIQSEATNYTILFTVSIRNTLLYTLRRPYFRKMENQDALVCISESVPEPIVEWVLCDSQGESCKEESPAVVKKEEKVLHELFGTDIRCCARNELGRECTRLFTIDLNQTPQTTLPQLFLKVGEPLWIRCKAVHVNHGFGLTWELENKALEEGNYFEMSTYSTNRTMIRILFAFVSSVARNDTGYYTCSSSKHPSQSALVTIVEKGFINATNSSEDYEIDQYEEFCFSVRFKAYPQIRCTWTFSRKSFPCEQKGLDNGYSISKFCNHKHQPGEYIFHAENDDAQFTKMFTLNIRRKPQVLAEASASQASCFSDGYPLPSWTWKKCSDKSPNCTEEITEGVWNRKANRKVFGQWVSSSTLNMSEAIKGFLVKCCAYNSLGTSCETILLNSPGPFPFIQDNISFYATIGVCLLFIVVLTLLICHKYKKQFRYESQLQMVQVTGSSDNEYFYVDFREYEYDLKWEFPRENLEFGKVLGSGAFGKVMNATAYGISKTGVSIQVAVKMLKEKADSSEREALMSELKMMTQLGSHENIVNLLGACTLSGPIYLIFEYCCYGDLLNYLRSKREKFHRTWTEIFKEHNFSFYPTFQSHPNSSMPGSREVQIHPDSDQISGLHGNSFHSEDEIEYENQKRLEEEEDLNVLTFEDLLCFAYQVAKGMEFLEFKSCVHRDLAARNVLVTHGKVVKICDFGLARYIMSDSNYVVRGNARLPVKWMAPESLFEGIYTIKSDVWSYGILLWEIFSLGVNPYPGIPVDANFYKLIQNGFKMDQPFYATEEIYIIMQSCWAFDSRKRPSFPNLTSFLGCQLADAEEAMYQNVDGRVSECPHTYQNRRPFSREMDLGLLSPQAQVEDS

[16] = target: Vascular endothelial growth factor receptor 3 (Homo sapiens) (UniProt P35916); details: at 0.1 µM
Vascular endothelial growth factor receptor 3 (Homo sapiens), sequence (P35916 whole entry): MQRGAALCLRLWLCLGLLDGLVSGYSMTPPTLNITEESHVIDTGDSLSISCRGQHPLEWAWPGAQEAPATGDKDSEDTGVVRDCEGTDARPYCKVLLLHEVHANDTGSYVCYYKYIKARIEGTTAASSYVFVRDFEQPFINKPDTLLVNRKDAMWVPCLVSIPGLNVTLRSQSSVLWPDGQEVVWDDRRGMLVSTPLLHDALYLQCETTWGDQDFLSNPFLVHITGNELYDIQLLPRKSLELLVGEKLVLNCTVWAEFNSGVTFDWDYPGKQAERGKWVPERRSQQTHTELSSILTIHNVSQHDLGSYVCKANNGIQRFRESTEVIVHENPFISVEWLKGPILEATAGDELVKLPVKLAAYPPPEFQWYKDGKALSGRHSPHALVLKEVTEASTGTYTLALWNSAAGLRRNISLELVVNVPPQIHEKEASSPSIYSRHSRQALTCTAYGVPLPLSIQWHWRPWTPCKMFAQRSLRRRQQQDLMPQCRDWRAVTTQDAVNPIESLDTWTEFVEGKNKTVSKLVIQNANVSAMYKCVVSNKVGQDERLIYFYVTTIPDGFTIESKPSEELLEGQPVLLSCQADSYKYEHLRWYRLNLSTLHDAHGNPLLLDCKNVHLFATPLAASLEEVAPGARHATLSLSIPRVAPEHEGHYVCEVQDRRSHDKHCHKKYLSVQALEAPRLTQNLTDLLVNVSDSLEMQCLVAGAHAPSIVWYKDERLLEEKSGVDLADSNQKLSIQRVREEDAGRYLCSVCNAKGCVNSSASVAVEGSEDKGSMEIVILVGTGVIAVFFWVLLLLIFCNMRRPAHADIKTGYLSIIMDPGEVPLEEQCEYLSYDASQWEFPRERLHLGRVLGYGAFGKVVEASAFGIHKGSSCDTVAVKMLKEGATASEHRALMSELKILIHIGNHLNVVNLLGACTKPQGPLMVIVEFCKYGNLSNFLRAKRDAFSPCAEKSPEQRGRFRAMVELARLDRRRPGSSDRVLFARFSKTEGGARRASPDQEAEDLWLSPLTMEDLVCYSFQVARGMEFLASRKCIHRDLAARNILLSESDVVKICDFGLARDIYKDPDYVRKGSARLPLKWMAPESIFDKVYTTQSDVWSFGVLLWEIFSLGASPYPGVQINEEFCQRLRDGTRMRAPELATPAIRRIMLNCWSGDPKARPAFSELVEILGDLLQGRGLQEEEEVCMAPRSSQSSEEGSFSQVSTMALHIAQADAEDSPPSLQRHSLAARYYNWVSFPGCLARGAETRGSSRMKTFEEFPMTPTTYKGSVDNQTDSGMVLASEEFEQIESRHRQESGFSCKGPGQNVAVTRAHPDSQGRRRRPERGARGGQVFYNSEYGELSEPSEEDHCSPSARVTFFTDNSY

[17] = target: Vascular endothelial growth factor receptor 3 (Homo sapiens) (UniProt P35916); details: at 1 µM
[18] = target: Macrophage colony-stimulating factor 1 receptor (Homo sapiens) (UniProt P07333); details: at 0.1 µM
Macrophage colony-stimulating factor 1 receptor (Homo sapiens), sequence (P07333 whole entry): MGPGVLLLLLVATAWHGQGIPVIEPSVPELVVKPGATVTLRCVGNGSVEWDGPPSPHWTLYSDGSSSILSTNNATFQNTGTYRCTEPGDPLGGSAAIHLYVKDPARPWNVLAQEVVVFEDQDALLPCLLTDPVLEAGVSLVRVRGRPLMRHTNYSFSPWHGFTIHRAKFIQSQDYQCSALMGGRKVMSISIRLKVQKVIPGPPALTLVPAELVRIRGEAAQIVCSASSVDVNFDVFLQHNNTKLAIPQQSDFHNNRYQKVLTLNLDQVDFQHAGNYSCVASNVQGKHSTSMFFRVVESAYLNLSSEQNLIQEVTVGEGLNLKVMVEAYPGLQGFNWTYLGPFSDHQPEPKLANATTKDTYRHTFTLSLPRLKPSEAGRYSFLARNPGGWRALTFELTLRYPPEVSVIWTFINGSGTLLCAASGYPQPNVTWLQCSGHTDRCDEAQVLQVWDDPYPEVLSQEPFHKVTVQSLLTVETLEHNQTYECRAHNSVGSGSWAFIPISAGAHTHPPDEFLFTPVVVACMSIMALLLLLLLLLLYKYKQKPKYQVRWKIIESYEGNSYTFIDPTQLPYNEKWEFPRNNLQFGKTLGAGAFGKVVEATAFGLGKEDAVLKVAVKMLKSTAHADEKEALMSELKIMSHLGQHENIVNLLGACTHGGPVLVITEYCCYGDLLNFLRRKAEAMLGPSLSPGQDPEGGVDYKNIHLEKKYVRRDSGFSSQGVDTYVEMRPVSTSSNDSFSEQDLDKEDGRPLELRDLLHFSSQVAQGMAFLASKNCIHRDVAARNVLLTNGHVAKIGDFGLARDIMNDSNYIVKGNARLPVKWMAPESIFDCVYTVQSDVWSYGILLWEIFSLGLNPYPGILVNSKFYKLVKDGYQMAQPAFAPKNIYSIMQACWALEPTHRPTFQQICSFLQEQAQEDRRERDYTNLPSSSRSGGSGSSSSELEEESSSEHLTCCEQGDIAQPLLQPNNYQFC

[19] = target: Macrophage colony-stimulating factor 1 receptor (Homo sapiens) (UniProt P07333); details: at 1 µM
[20] = target: Tyrosine-protein kinase Fyn (Homo sapiens) (UniProt P06241); details: at 0.1 µM
Tyrosine-protein kinase Fyn (Homo sapiens), sequence (P06241 2-537 limits assumed): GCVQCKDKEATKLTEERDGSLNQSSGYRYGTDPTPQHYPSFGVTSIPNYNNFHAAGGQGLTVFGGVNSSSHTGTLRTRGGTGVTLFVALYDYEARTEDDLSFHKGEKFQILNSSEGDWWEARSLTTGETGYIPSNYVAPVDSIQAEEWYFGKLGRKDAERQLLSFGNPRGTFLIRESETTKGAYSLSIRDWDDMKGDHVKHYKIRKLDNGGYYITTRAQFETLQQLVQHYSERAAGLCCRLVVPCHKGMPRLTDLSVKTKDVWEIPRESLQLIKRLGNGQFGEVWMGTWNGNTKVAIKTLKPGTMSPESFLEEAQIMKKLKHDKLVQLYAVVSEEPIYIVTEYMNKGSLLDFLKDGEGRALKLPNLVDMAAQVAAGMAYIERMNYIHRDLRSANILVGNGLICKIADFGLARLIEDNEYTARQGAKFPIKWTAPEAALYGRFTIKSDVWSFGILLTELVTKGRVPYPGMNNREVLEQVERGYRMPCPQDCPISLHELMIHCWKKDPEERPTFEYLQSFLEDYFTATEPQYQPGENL

COc1cccc(-n2ncc3c(N/N=C/c4ccc(C(=O)NCCN(C)C)cc4)ncnc32)c1
inhibition [1]: -5.84% | inhibition [2]: 2.06% | inhibition [3]: 7.24% | inhibition [4]: 0.16% | inhibition [5]: 1.98% | inhibition [6]: 1.11% | inhibition [7]: 0.35% | inhibition [8]: 3.99% | inhibition [9]: -1.23% | inhibition [10]: 5.54% | inhibition [11]: 1.36% | inhibition [12]: 1.5% | inhibition [13]: 2.1% | inhibition [14]: 3.48% | inhibition [15]: 76% | inhibition [16]: 12.1% | inhibition [17]: 53.5% | inhibition [18]: 6.78% | inhibition [19]: 37.8% | inhibition [20]: 48.6%

CNC(=O)c1sc(-n2cnc3cc(OC)c(OC)cc32)cc1OCc1ccccc1C(F)(F)F
inhibition [1]: 5.28% | inhibition [2]: 1.76% | inhibition [3]: 2.01% | inhibition [4]: 3.26% | inhibition [5]: 4.32% | inhibition [6]: 1.25% | inhibition [7]: 1.86% | inhibition [8]: 1.64% | inhibition [9]: -2.15% | inhibition [10]: 7.04% | inhibition [11]: 9.14% | inhibition [12]: 4.65% | inhibition [13]: 17.8% | inhibition [14]: 4.81% | inhibition [15]: -2.47% | inhibition [16]: 3.76% | inhibition [17]: 6.76% | inhibition [18]: -2.22% | inhibition [19]: 7.07% | inhibition [20]: 2.51%
